# Lmaj promast: Leishmania major promastigote growth inhibition, primary screen | Leishmania major promastigotes, resazurin fluorescence viability | inhibition, % at 10 µM | actives 9% (n = 200,000) | AID 1063, 2008; in the data active = inhibition above about 50%;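 also: promastigotes grown with compound for 44 hours at 28 °C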
# WT yeast gro inh: growth inhibition of WT strain, primary screen, mitochondrial fusion inhibitor project, WT and mutant strains, chemical genetic; actives 2.1% (n = 190,000); inhibition, % at 10 µM; mitochondrial fusion phenotypic screen; in the data active = inhibition above about 58%; tested in S. cerevisiae
# RAM network inh: inhibitors of the yeast RAM network, primary screen, dse1pr::URA3 reporter, 5-FOA selection; S. cerevisiae dse1pr::URA3 reporter, 5-FOA growth OD615, 2 d; analog-sensitive cbk1-as2 kinase mutant strain; inhibition, % at 50 µM; actives 1.8% (n = 190,000);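 active = inhibition above a set limit, 3 SD over mean compound inhibition, cut at about 8.4% in these data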;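 also: 0% = DMSO-only wells with no growth and 100% = 10 µM 1-NA-PP1 full growth; inhibition rescues growth on 5-FOA so higher OD means more RAM inhibition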
# CHOP inh: inhibitors of CHOP promoter induction, primary screen, cell-based, unfolded protein response, luciferase reporter; inhibition, % at 10 µM; actives 3.8% (n = 220,000); AID 2732, 2010; CHO-K1 CHOP-promoter luciferase, tunicamycin-induced, 15-18 h;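 active = compounds that reduced the stress-induced luciferase reporter signal by more than about 70% of percent inhibition, limit read from the data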;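 also: 0% = tunicamycin plus vehicle and 100% = wells without tunicamycin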
# Active calls of the source: *; nt = not tested or not shown. Sampled rows, rich in hits. Any-hit rate of the full collection: about 13%.
SMILES,Lmaj promast,WT yeast gro inh,RAM network inh,CHOP inh
O=C(NCc1ccncc1)C(=O)NCC(c1ccco1)N1CCN(c2ccc(F)cc2)CC1 (stereo unspecified),55*,18,1,5
O=C(N/N=C/c1cc([N+](=O)[O-])ccc1O)c1cccc2cc[nH]c12,nt,nt,nt,35
CCSc1nnc(NC(=O)[C@@H](NC(=O)c2ccc(C(C)(C)C)cc2)C(C)C)s1,9,36,5,28
C=CCOc1ccc(C=Nc2ccc(C)c(Cl)c2)c(O)c1,-6,-7,1,28
Cc1cc(C)c2nc(NNC(=O)c3ccc(S(=O)(=O)N4CC(C)CC(C)C4)cc3)sc2c1 (stereo unspecified),99*,11,3,47
COC12NC(=O)N(C)C1(OC)C(=O)N(C)C(=O)N2C (stereo unspecified),-6,3,1,31
O=[N+]([O-])c1ccc(Oc2ccc(S(=O)(=O)Nc3ccccc3)cc2)cc1,66*,42,9.8*,71*
COC(=O)C1CCN(Cc2ccc(C)cc2)CC1,91*,4,1,4
Cn1c(-c2ccc(Br)cc2)cnc1NCc1cccnc1,100*,-2,2,1
COc1ccc2c(C)cc(N3CCN(c4ccc(F)cc4)CC3)nc2c1,87*,62,1,7
O=C(NNc1ccccc1[N+](=O)[O-])Nc1cccc(Cl)c1,nt,nt,nt,-23
N#C/C(=C\c1ccc(-c2ccccc2[N+](=O)[O-])o1)C(=O)N1CCOCC1,6,-13,7,-10
COCCCNC(=S)N1CCN(Cc2ccc3c(c2)OCO3)CC1,-6,6,0,4
O=C(CS(=O)(=O)Cc1ccccc1)NCc1ccco1,-4,-8,1,10
O=C(Nc1nc(-c2ccc3c(c2)OCCO3)cs1)c1ccc(S(=O)(=O)N2CCCCC2)cc1,86*,21,3,nt
OC(CCCCN1CCCCC1)c1ccccc1 (stereo unspecified),54*,2,1,6
COc1ccc(N2CCN(Cc3nc4scc(-c5cccs5)c4c(=O)[nH]3)CC2)cc1,-10,16,2,22
O=C(CN1CCN(Cc2ccc3c(c2)OCO3)CC1)c1c[nH]c2ccccc12,86*,0,2,45
COc1cccc(OCc2nnc(-c3cccs3)o2)c1,-3,1,1,-9
C[C@@H](C(=O)O)[C@H]1C[C@]1(C)[C@H](NC(=O)OCc1ccccc1)c1ccccc1,-5,6,-1,-8
COc1ccc(N/C=C(\C#N)c2ccc(OCCCF)cc2)cc1,-4,4,5,8
C=CCn1c(SCC(=O)Nc2cccc(C(=O)OC)c2)nnc1C(C)NC(=O)c1cccs1 (stereo unspecified),-1,83*,2,2
CC(=O)N1N=C(c2cccnc2)OC1c1ccc(C(C)C)cc1 (stereo unspecified),-8,19,1,-9
CCc1ccc(NC(=O)CSc2nnc(Cc3cccn3C)n2-c2ccc(OC)cc2)cc1,32,-8,4,20
CCOc1ccc2c(c1)OC(c1ccc(OC)cc1)(C(F)(F)F)NC2=O (stereo unspecified),100*,40,3,3
SMILES,Lmaj promast,WT yeast gro inh,RAM network inh,CHOP inh
N#CCC(=O)N/N=C/c1cc([N+](=O)[O-])ccc1N1CCOCC1,-8,10,0,-3
COc1ccc(CN2CCN(S(=O)(=O)c3ccc(NC(C)=O)cc3)CC2)cc1,nt,nt,nt,6
Clc1ccc(-n2ncc3c(NCCN4CCOCC4)ncnc32)cc1,86*,11,1,-37
Oc1ccc(-c2cn3cc(C(F)(F)F)ccc3n2)cc1,51*,8,1,6
COc1cccc(NC(=S)N(CCN(C)C)C(C)c2ccncc2)c1 (stereo unspecified),nt,nt,nt,-2
O=C1CCCC/C1=C/NCc1ccc(F)cc1,-2,-14,0,6
CCc1ccccc1N(C1=NCCCS1)S(=O)(=O)c1ccc(C(C)(C)C)cc1,33,66*,5,0
COc1ccc(-c2cc(-c3cc(OC)ccc3O)[nH]n2)cc1,91*,33,2,31
COc1ccc(-c2nnc(-c3ccc(N)cc3)o2)cc1,100*,20,1,6
CC(C)(C)C(=O)Nc1ccc(C(=O)N/N=C/c2ccccc2OC(=O)c2ccccc2)cc1,50,9,0,38
CCOc1ccccc1C1CC(c2ccc(Br)cc2)Nc2nc(N)nn21 (stereo unspecified),7,-14,0,-13
O=[N+]([O-])c1cc(CN2CCOCC2)c2cccnc2c1O,-4,-13,1,19
COC(=O)c1c(-c2ccc(C(C)(C)C)cc2)csc1NC(=O)C1C2CCC(O2)C1C(=O)O (stereo unspecified),-5,0,5,-15
Fc1ccccc1C1c2cccn2CCN1C(=S)Nc1cccc(Br)c1 (stereo unspecified),3,59*,1,18
CCOC(=O)C1=C(C)N(C)C(C)=C(C(=O)OCC)C1c1ccc(C(=O)OC)cc1,38,19,0,28
COc1ccc(N2CCN(c3nc(NCCc4ccc(OC)c(OC)c4)nc(OC)n3)CC2)cc1,1,36,1,50
CN1CCN(S(=O)(=O)c2cnccc2N2CCN(c3cccc(Cl)c3)CC2)CC1,32,16,0,16
COc1ccc(-c2cc(C(=O)Nc3ccccc3N3CCOCC3)c3ccccc3n2)cc1OC,64*,18,2,23
Cc1ccc(CNC(=O)C2CC(c3ccccc3F)=NO2)cc1 (stereo unspecified),nt,nt,nt,-18
CC(=O)CCc1ccc(OCCCCN2CCC(Cc3ccccc3)CC2)cc1,94*,-18,1,-7
COc1cccc(-c2cc(C(F)(F)F)n3nc(C(=O)N4CCCCC4c4cccnc4)cc3n2)c1 (stereo unspecified),89*,27,1,50
C=CCNc1ncnc2c1[nH]c1ccc(Cl)cc12,100*,34,1,10
COc1ccc(F)cc1S(=O)(=O)N1CCN(Cc2ccc3c(c2)OCO3)CC1,12,5,1,27
COc1cccc(C(=O)C2CCCN(C(=O)c3cccc(C#CC(C)(C)O)c3)C2)c1 (stereo unspecified),11,-7,1,-7
CN(c1cccc(Cl)c1)S(=O)(=O)c1cccc(C(=O)Nc2ccc3c(c2)CCC3)c1,95*,-21,6,43
COc1cc(COCC(O)CN2CCN(Cc3ccccc3)CC2)cc(OC)c1OC (stereo unspecified),88*,-1,3,12
CN1CCN(S(=O)(=O)c2ccc(N3CCN(C(c4ccccc4)c4ccccc4)CC3)nc2)CC1,100*,69*,0,-2
COc1ccc(C(=O)O)cc1S(=O)(=O)NCCc1ccccn1,nt,nt,nt,-17
COc1ccccc1/C=C(/CC(=O)NCc1ccc2c(c1)OCO2)c1nc2ccccc2s1,93*,32,2,-17
CN(Cc1cc2ccccc2[nH]c1=O)S(C)(=O)=O,-5,14,0,14

# Screens from PubChem BioAssay.
